Assay results published in PubChem BioAssay AID1159580 (chemical genetic matrix, 2015).
“And” between values parts separate entries of the source, which are not always exact repeats. Identical values can stand only once. The campaign covered roughly 5,500 compounds. About 2,000 (36%) were called active. Another 18% or so got no clear call; they are omitted. No stated cut-off is given here; in the data, active means normalized growth mostly below about 0.91 (no sharp cut-off); inconclusive means no clear call, values can overlap the other calls; inactive means mostly above about 0.92. Some of the results follow.

Experiment: chemical genetic growth profiling, strain panel (AID 1159580);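 further: tested at 20 µM; growth read once vehicle control cultures reached saturation at 30 °C; 1 = growth at the plate median or of vehicle wells; lower values mean less growth of the strain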
Settings: S. cerevisiae deletion strains, growth OD

Measured: normalized growth

Nc1c2c(nc3ccccc13)CCCC2O (stereo not drawn)
inactive: locus YAL021C, strain ccr4, active compounds read low 1.01 | locus YAL026C, strain drs2, active compounds read low 1.01 | locus YAL030W, strain snc1, active compounds read low 1.01 | locus YAL040C, strain CLN3, active compounds read low 1.05 | locus YBL061C, strain skt5, active compounds read low 1.01 | locus YBR009C, strain hhf1, active compounds read low 1 | locus YBR021W, strain FUR4, active compounds read low 0.94 | locus YBR023C, strain chs3, active compounds read low 1.01 | locus YBR171W, strain sec66, active compounds read low 1 | locus YBR229C, strain ROT2, active compounds read low 1.01 | locus YBR231C, strain swc5, active compounds read low 0.998 | locus YBR279W, strain paf1, active compounds read low 1.02 | locus YCL011C, strain gbp2, active compounds read low 1.01 | locus YCL016C, strain dcc1, active compounds read low 1 | locus YCL029C, strain bik1, active compounds read low 0.974 | locus YCL061C, strain MRC1 (second series), active compounds read low 1.01 | locus YCL061C, strain MRC1, active compounds read low 1.03 | locus YCL069W, strain vba3, active compounds read low 1.01 | locus YCR088W, strain abp1, active compounds read low 1 | locus YDL005C, strain med2, active compounds read low 1 | locus YDL035C, strain GPR1, active compounds read low 0.994 | locus YDL040C, strain nat1, active compounds read low 1.01 | locus YDL074C, strain BRE1, active compounds read low 1.04 | locus YDL101C, strain DUN1, active compounds read low 1.01 | locus YDL134C, strain PPH21, active compounds read low 1.01 | locus YDL185W, strain tfp1, active compounds read low 0.964 | locus YDL192W, strain arf1, active compounds read low 0.987 | locus YDR001C, strain nth1, active compounds read low 1.01 | locus YDR069C, strain doa4, active compounds read low 1 | locus YDR101C, strain arx1, active compounds read low 0.995 | locus YDR137W, strain rgp1, active compounds read low 1.01 | locus YDR159W, strain sac3, active compounds read low 0.997 | locus YDR162C, strain NBP2, active compounds read low 0.985 | locus YDR195W, strain ref2 0.917 | locus YDR297W, strain sur2, active compounds read low 1.01 | locus YDR318W, strain mcm21, active compounds read low 0.982 | locus YDR334W, strain swr1, active compounds read low 1.01 | locus YDR335W, strain msn5, active compounds read low 1.01 | locus YDR363W, strain ESC2, active compounds read low 1 | locus YDR388W, active compounds read low 0.985 | locus YDR392W, strain spt3, active compounds read low 0.902 | locus YDR502C, strain sam2, active compounds read low 0.998 | locus YEL003W, strain gim4, active compounds read low 1.01 | locus YEL037C, strain rad23, active compounds read low 1.01 | locus YEL061C, strain CIN8 (second series), active compounds read low 1.01 | locus YEL061C, strain CIN8, active compounds read low 1.03 | locus YER002W, strain NOP16, active compounds read low 1.01 | locus YER015W, strain faa2, active compounds read low 1 | locus YER016W, strain bim1, active compounds read low 0.991 | locus YER110C, active compounds read low 0.981 | locus YER111C, strain swi4, active compounds read low 1 | locus YER155C, strain BEM2 (second series), active compounds read low 1 | locus YER155C, strain BEM2, active compounds read low 0.994 | locus YER167W, strain BCK2, active compounds read low 1 | locus YFR010W, strain ubp6, active compounds read low 1 | locus YGL078C, strain dbp3, active compounds read low 0.992 | locus YGL086W, strain mad1, active compounds read low 1.01 | locus YGL167C, strain pmr1, active compounds read low 1 | locus YGL173C, strain kem1, active compounds read low 1.01 | locus YGL227W, strain vid30, active compounds read low 0.995 | locus YGL240W, strain doc1, active compounds read low 0.987 | locus YGL248W, strain PDE1, active compounds read low 1.02 | locus YGL253W, strain hxk2, active compounds read low 1 | locus YGR078C, strain PAC10, active compounds read low 1.03 | locus YGR135W, strain pre9, active compounds read low 0.979 | locus YGR229C, strain SMI1, active compounds read low 1.02 | locus YGR252W, strain gcn5, active compounds read low 0.998 | locus YHR013C, strain ard1, active compounds read low 0.945 | locus YHR027C, strain rpn1, active compounds read low 1.01 | locus YHR030C, strain SLT2, active compounds read low 0.993 and 0.981 | locus YHR079C, strain IRE1 (second series), active compounds read low 0.976 | locus YHR079C, strain IRE1, active compounds read low 0.983 | locus YHR094C, strain hxt1, active compounds read low 0.992 | locus YHR129C, strain ARP1, active compounds read low 1 | locus YHR142W, strain chs7, active compounds read low 1.03 | locus YHR200W, strain rpn10, active compounds read low 0.973 | locus YIL066C, strain RNR3, active compounds read low 1.02 | locus YIL073C, strain SPO22, active compounds read low 0.912 | locus YIL125W, strain kgd1, active compounds read low 0.996 | locus YIR030C, strain dcg1, active compounds read low 0.979 | locus YJL092W, strain hpr5, active compounds read low 1.03 | locus YJL095W, strain BCK1 (second series), active compounds read low 1.01 | locus YJL095W, strain BCK1, active compounds read low 1.05 and 0.988 | locus YJL115W, strain asf1, active compounds read low 1 | locus YJL129C, strain trk1, active compounds read low 1.05 | locus YJL134W, strain LCB3, active compounds read low 0.996 | locus YJL154C, strain vps35, active compounds read low 1.01 | locus YJL164C, strain tpk1, active compounds read low 1.02 | locus YJL166W, strain qcr8, active compounds read low 1.01 | locus YJL168C, strain set2, active compounds read low 0.991 | locus YJL187C, strain SWE1 (second series), active compounds read low 1.03 | locus YJL187C, strain SWE1, active compounds read low 1.02 | locus YJR043C, strain POL32, active compounds read low 1.02
